Shown are actives, neighbours in structure and some others; about 8.1% of the full set was active somewhere.
SW480 rerep: DNA re-replication induction in SW480 cells | SW480 DNA re-replication, Hoechst DNA content imaging, 48 h | 1.8% of 340,000 active | Potency, µM (series often up to 46.1 µM), inactives show at the top dose re-replication activation, usual class: activators; further: % of control where 0% means no effect; nearly all actives have a fitted effect of over 55% in size
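Quantitative HTS format with DMSO vehicle controls; 48 hr drug incubation at 37 C, then 40 min Hoechst staining and scanning imager measurement at 405 nm excitation.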
MCF10A rerep: DNA re-replication induction in MCF 10a cells. MCF 10A DNA re-replication, Hoechst nuclear intensity, 48 h. Potency, µM (series often up to 46.1 µM), without a hit: at the top dose activity, positive = re-replication, hits mostly activators. 2.9% of 350,000 active. AID 624296; further: % of control where 0% means no effect; nearly all actives have a fitted effect of over 50% in size
ELG1 repair inh: blocks ELG1-dependent DNA repair in HEK293T cells; HEK293T ELG1-luciferase reporter, luminescence, 16 h; DNA damage induced by 5-fluorouridine; Potency, µM (titrated, usually from 46.1 µM), for the others: top-dose activity change, negative = inhibition, actives largely listed as inhibitors; 2.3% of 330,000 active; AID 504467; further: on the % scale 0 is the no-effect control and ±100 the full control effect; nearly all actives have a fitted effect of over 55% in size
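Reporter activity after DNA damage by 5-fluorouridine is monitored. Compound-treated cells incubate 16 hr at 37 °C, then ONE-Glo is added for 30 min before luminescence reading.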
KB-3-1 cytotox: KB-3-1 parental cell cytotoxicity; KB-3-1 viability, CellTiter-Glo ATP luminescence, 72 h; Potency, µM (doses to about 46.1 µM), usual class: cytotoxic; 1.4% of 400,000 active; AID 1347075; further: on the % scale 0 is the no-effect control and ±100 the full control effect; nearly all actives have a fitted effect of over 60% in size
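KB-3-1 parental drug-naive adenocarcinoma cells in DMEM/10% FBS, incubated 72 h at 37 C with pin-transferred compounds across a concentration series. Viability by CellTiter-Glo luminescence; concentration-response curves fitted after normalization.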
KB-V1 MDR tox: kills drug-selected multidrug resistant KB-V1 cells | Potency, µM (series often up to 46.1 µM), usual class: cytotoxic | AID 1347076 | 3.4% of 400,000 active | KB-V1 MDR cells viability, CellTiter-Glo, 72 h; further: on the % scale 0 is the no-effect control and ±100 the full control effect; nearly all actives have a fitted effect of over 60% in size
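Potencies derive from concentration-effect curves fitted to normalized luminescence (CellTiter-Glo) of KB-V1 cells treated for 72 h at 37 degrees C in phenol-red-free DMEM containing 10% FBS.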
The depositor's hits bear a star; i = inactive; ? = inconclusive; . = no result given. The call rests on the fitted dose curve; in most records, active means well fitted curve in the direction sought with a large enough effect; inconclusive means small, poorly fitted or top-dose-only effect, or another doubt; inactive means no such curve, though single readings can be large; an effect the other way counts as inactive or inconclusive. Potency means the concentration at half of the fitted maximal effect.

SMILES	SW480 rerep	MCF10A rerep	ELG1 repair inh	KB-3-1 cytotox	KB-V1 MDR tox
CNc1ccc(-c2cccc(C#N)c2)cn1	.	.	.	i	i
CCOC(=O)c1cccc(NC(=O)CSc2nc3ccccc3c(=O)n2CCOC)c1	-1%	25%	21µM*	i	4.6µM*
COc1cccc(N2CCN(CC(=O)Nc3ccc(S(=O)(=O)N4CCCCCC4)cc3)CC2)c1	4%	12%	?	i	21µM*
CC#C[C@@H](CC)c1ccc2ccn(C)c2c1	-12%	9%	?	i	i
Cc1ccccc1N=C1Nc2ccc(Cl)cc2N[C@]12C[C@H]1CCCC(=O)N3CC[C@@H](C2)[C@@H]13	.	.	.	i	i
Cc1ccc(C(=O)Nc2ccc(S(=O)(=O)N3CCOCC3)cc2)cc1	-4%	-51%	-28%	i	i
O=C(CN1c2cccc3cccc(c23)S1(=O)=O)NCCc1ccccc1	5%	11%	?	i	21µM*
Cc1[nH]nc(C(=O)NN=Cc2ccccc2Cl)c1N=NN(C)C	15µM*	16µM*	.	i	i
Cc1cccc(OCc2ccc(C(=O)N3CCOCC3)o2)c1	-1%	-2%	21%	i	i
CN(C)c1ccc(/C=C/c2ccnc3c([N+](=O)[O-])cccc23)cc1	.	.	.	?	i
COc1cc(/C=C(\C#N)c2ccccn2)ccc1OCc1ccccc1Cl	-2%	?	?	i	10µM*
O=c1oc2cc(Oc3ccc(C(F)(F)F)cc3[N+](=O)[O-])ccc2c2c1CCC2	0%	?	12%	i	21µM*
Cn1c(=O)c2ccccc2n(Cc2cccc(F)c2)c1=O	-1%	5%	-20%	i	i
O=C(NCCc1csc(-c2cccnc2)n1)c1ccc(Cl)cc1	?	12µM*	-9%	i	i
Cc1ccccc1CNC(=O)C(=O)NCCC1CCCCN1S(=O)(=O)c1ccccc1 (stereo not drawn)	0%	15%	-27%	?	6.5µM*
Cc1cc(C)c2c(N)c(C(=O)Nc3ncc(C)s3)sc2n1	?	9.2µM*	?	i	?
Cc1cc(C)cc(NC(=O)CSc2nnc(COc3ccccc3Cl)o2)c1	.	.	.	i	?
COc1ccccc1C(=O)NNS(=O)(=O)c1ccc(F)cc1	-11%	-10%	-3%	i	i
N#CC1=C(SCC(=O)NC2CC2)NC(=O)C(C#N)C12CCCCC2 (stereo not drawn)	-4%	20%	-2%	i	i
COc1ccc(Cl)cc1NS(=O)(=O)c1ccc(S(=O)(=O)N2CCCC2)cc1	8%	-10%	-23%	i	i
COc1cc(/C=C2/SC(=S)N(CCC(=O)N3CCN(C)CC3)C2=O)cc(OC)c1OC	.	.	.	i	i
O=C(O)c1ccc2c(c1)C(=O)N(c1cccc(C(=O)/C=C/c3ccccc3)c1)C2=O	2%	18µM*	?	i	i
COC1=CC(=O)c2c(ccc3ncnc(N)c23)C1=O	?	16%	.	2.1µM*	1.8µM*
CCOC(=O)c1c(-c2ccccc2)csc1NC(=O)CSc1nnnn1C	30%	?	4.1µM*	i	i
Cc1[nH]n(C2=NCCS2)c(=O)c1N=Nc1cccc(C(F)(F)F)c1	?	10%	2.9µM*	?	i
SMILES	SW480 rerep	MCF10A rerep	ELG1 repair inh	KB-3-1 cytotox	KB-V1 MDR tox
C[C@@H](c1ccccc1)N1C[C@@H](COCc2ccccc2)Oc2cc(N3CCC[C@H]3C(N)=O)ccc2S1(=O)=O	.	.	.	i	?
CCC(C)NC(=O)c1ccc2nc(CCc3ccccc3)oc2c1 (stereo not drawn)	.	.	.	i	i
OCC1OC(n2ccc3c(NO)ncnc32)C(O)C1O (stereo not drawn)	?	0.16µM*	.	0.46µM*	0.52µM*
CCOC(=O)N1CCN(C(=O)C2CCN(S(=O)(=O)c3cc(Cl)ccc3Cl)CC2)CC1	-3%	3%	?	i	?
NC(=O)c1ccc(NC(=O)CCc2nc3ccccc3s2)cc1	1%	2%	20%	i	?
O=C(Nc1ccc2ccccc2c1)Nc1nnc(-c2ccccc2Cl)s1	.	.	.	i	i
CCc1c(C)sc2nc(C(C)C)nc(SCC(=O)N3CCc4ccccc4C3)c12	1%	0%	0%	i	i
O=[N+]([O-])c1ccc(C[n+]2cccc3ccc4cccnc4c32)cc1	12%	?	7.3µM*	i	i
Cc1cc(Nc2ccccc2)n(-c2ccccc2)n1	3%	0%	?	i	i
Cc1c(Cc2ccccc2)c(=O)oc2c(O)c(O)ccc12	?	21µM*	-14%	?	i
COc1cc(C(=O)C(=O)N2CCN(c3ccccc3)CC2)cc(OC)c1OC	.	.	.	21µM*	?
O=C(Nc1cccc(F)c1)C1CCCN(S(=O)(=O)c2ccccc2)C1 (stereo not drawn)	-7%	?	?	?	?
COc1cc(/C=C/C(=O)c2ccc3c(c2)OCO3)cc(OC)c1OC	284%	179%	16µM*	?	21µM*
NNC(=O)c1sc(-c2ccccc2)cc1N	9%	21µM*	-5%	i	?
C=C1C[C@H](O)[C@@H]2[C@H](OC(=O)[C@H]2C)[C@H]2[C@H](C)[C@@H](O)C[C@@H]12	2%	14%	10%	i	?
CCN(CC(=O)Nc1ccccc1OC)C(=O)c1ccc(N(C)S(=O)(=O)c2ccc(C)cc2)cc1	1%	13%	16µM*	i	?
CC(=O)NC(c1ccc(C)cc1)c1cc(Cl)c2cccnc2c1O (stereo not drawn)	2.9µM*	?	?	5.8µM*	?
Cn1c2ccccc2c2cc(/C=N/NC(=O)c3cc(O)ccc3O)ccc21	13%	3.7µM*	-19%	i	i
Cc1cc(C)c2c(n1)nn1c(NCCOCCO)cc(C)nc21	-4%	2%	6%	i	i
CCCN1Cc2cccc(C(=O)Nc3ccc(C(C)=O)cc3)c2C1=O	.	.	.	i	?
Clc1nnc2ccc(-c3ccccc3)nn12	1%	27%	?	23µM*	16µM*
COc1ccc(S(=O)(=O)Nc2c(C)n(C)n(-c3ccccc3)c2=O)cc1C(=O)O	-2%	-1%	2%	i	i
CCCS(=O)(=O)NC(=O)C1(C)CCN(C(=O)c2ccccc2OC)C1 (stereo not drawn)	.	.	.	i	i
O=C(N/N=C\c1cc(Cl)ccc1O)c1ccc(S(=O)(=O)N2CCCCC2)cc1	7.3µM*	15µM*	?	?	?
